In PubChem BioAssay (NCI):
This is part of a sample that, as a whole, favours compounds with a hit. Of some 83,000 tested, about 20% had one in any assay.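 Testing used 96-well plates and a 48-hour single-concentration exposure. Example: -40 means 40% of the starting cells died.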 Calls of active or inactive are those of the source. How the source made its calls: active means growth percent below 10; inactive means the rest.

How the values were obtained:
Experiment in all cases: NCI-60 one-dose screen, 48 h (100 = growth as untreated, 0 = no growth, -100 = all killed)
Conditions in all cases: 10 µM
[1] = tested on: SK-MEL-2 melanoma
[2] = tested on: EKVX NSCLC
[3] = tested on: SN12C renal
[4] = tested on: UO-31 renal
[5] = tested on: TK-10 renal
[6] = tested on: ACHN renal
[7] = tested on: CAKI-1 renal
[8] = tested on: A498 renal
[9] = tested on: CCRF-CEM leukemia
[10] = tested on: MOLT-4 leukemia
[11] = tested on: SR leukemia
[12] = tested on: RPMI-8226 leukemia
[13] = tested on: OVCAR-8 ovarian
[14] = tested on: OVCAR-5 ovarian
[15] = tested on: OVCAR-4 ovarian
[16] = tested on: SK-OV-3 ovarian
[17] = tested on: HS 578T breast
[18] = tested on: NCI/ADR-RES ovarian
[19] = tested on: IGROV1 ovarian
[20] = tested on: OVCAR-3 ovarian

Measured: growth

O=C(COc1cccc(/C=C2\CSc3ccc(Cl)cc3C2=O)c1)c1ccc(Cl)cc1
active: [4] -7.04% | [9] -26.1% | [10] -12.1% | [11] -3.18% | [12] -25.1%
inactive: [1] 44.2% | [2] 70.3% | [3] 79.7% | [5] 127% | [6] 81.7% | [7] 61.2% | [8] 91.3% | [13] 66.9% | [14] 86.7% | [15] 75% | [16] 86.2% | [17] 93% | [18] 72.8%

O=[N+]([O-])c1cccc(/C=N/NC(=S)NC23CC4CC(CC(C4)C2)C3)c1
inactive: [1] 96% | [2] 71.2% | [3] 83.1% | [4] 89.9% | [5] 96.6% | [6] 49.6% | [7] 89.9% | [8] 97.1% | [9] 86.2% | [10] 96.3% | [11] 81.4% | [12] 93.1% | [13] 40.6% | [14] 101% | [15] 39.5% | [16] 62.4% | [19] 76.3% | [20] 85.9% | [18] 67.2%

O=C1OC(C(Cl)(Cl)Cl)OC1C(Cl)(Cl)Cl (configuration not stated)
inactive: [1] 102% | [2] 106% | [3] 97.1% | [4] 89.4% | [5] 110% | [6] 113% | [7] 113% | [8] 109% | [9] 104% | [12] 104% | [13] 104% | [14] 105% | [15] 113% | [20] 109% | [17] 117% | [18] 108%
active: [10] -10.8%

CCOC(=O)c1cocc1C(=O)O
inactive: [1] 105% | [2] 103% | [3] 105% | [4] 93.3% | [5] 118% | [6] 111% | [7] 107% | [8] 112% | [9] 74.1% | [10] 86.5% | [12] 114% | [13] 105% | [14] 105% | [15] 100% | [16] 106% | [19] 113% | [20] 103% | [17] 100% | [18] 107%

CCN(CCCNc1cc2c(c(N)c1S(=O)(=O)O)C(=O)c1ccccc1C2=O)c1ccccc1
inactive: [1] 103% | [2] 103% | [3] 87.4% | [4] 75.2% | [5] 116% | [6] 103% | [7] 95.7% | [8] 103% | [9] 102% | [10] 108% | [11] 118% | [12] 101% | [13] 96.4% | [14] 107% | [15] 109% | [16] 100% | [19] 114% | [20] 111% | [17] 93.5% | [18] 99.8%

CCOC(=O)/C(=C(\C)N)C1CC(=O)NC1=O (configuration not stated)
inactive: [1] 123% | [2] 102% | [3] 96.5% | [4] 87.9% | [5] 118% | [6] 94% | [7] 98.2% | [8] 107% | [9] 96.2% | [10] 104% | [11] 102% | [12] 101% | [13] 99.7% | [14] 102% | [16] 107% | [19] 118% | [20] 109% | [17] 97.5% | [18] 92.8%

CC(C)(C)OC(=O)CC(S(=O)(=O)c1ccccc1)S(=O)(=O)c1ccccc1
inactive: [1] 114% | [2] 112% | [3] 96.1% | [4] 61.4% | [5] 21.4% | [6] 17.8% | [7] 90.6% | [8] 102% | [9] 46.9% | [10] 82.7% | [12] 99.3% | [13] 101% | [14] 98.8% | [15] 107% | [16] 101% | [19] 114% | [20] 48.3% | [17] 102%

CC(C)c1cc(N=O)cc(C(C)C)c1O
inactive: [1] 107% | [2] 105% | [3] 94.2% | [4] 90.2% | [5] 115% | [6] 98.6% | [7] 95.2% | [8] 108% | [9] 101% | [10] 89.1% | [11] 106% | [12] 93.5% | [13] 103% | [14] 97.2% | [15] 104% | [16] 109% | [19] 121% | [20] 110% | [18] 99.8%

O=c1oc2c(cc1-c1ccc(F)cc1)C(O)Oc1ccccc1-2 (configuration not stated)
inactive: [1] 76.1% | [2] 51.2% | [3] 95.4% | [4] 84.1% | [5] 72.3% | [6] 94.4% | [7] 74% | [8] 89.5% | [9] 113% | [10] 68.3% | [11] 58.1% | [12] 90.8% | [13] 100% | [14] 96.2% | [15] 90.6% | [16] 105% | [17] 16.6%

Cc1cc(C)nc(NS(=O)(=O)c2ccc(Nc3nc4nc(NCc5ccccc5)nc(-c5ccc(O)cc5)c4c(=O)[nH]3)cc2)n1
active: [1] 4.65% | [10] -1.75%
inactive: [2] 26.7% | [3] 33.1% | [4] 10.9% | [5] 10.3% | [6] 15.6% | [7] 33.1% | [8] 42.5% | [9] 19.6% | [11] 26.5% | [12] 18.1% | [13] 49.5% | [15] 18.3% | [16] 35.2% | [20] 34.2% | [17] 35.6% | [18] 20.3%

O=C(/C=C/c1cccc(B(O)O)c1)c1cccc(B(O)O)c1
active: [3] -3.76% | [4] -82.5% | [5] -11.7% | [6] 0.0369% | [7] -8.72% | [9] -13.8% | [10] 2.84% | [11] 3.2% | [13] -12.2% | [14] -12% | [16] 3.23% | [20] -28.2% | [18] 8.08%
inactive: [1] 44.8% | [2] 56.3% | [8] 65.5% | [12] 48.2% | [15] 53.9% | [19] 26.7% | [17] 16.9%

CCOC(=O)C1C(C(=O)OCC)C2C(=O)C3C(C(=O)OCC)C(C(=O)OCC)C3C(=O)C12 (configuration not stated)
inactive: [1] 115% | [2] 96.3% | [3] 94.2% | [4] 94.8% | [5] 112% | [6] 98.8% | [7] 101% | [8] 102% | [9] 102% | [10] 106% | [11] 117% | [12] 101% | [13] 104% | [14] 108% | [16] 109% | [19] 118% | [17] 108% | [18] 56%

CNS(=O)(=O)Oc1ccc(-c2ccc3occc3c2)cc1
inactive: [1] 108% | [2] 38.6% | [3] 97.7% | [4] 90.4% | [5] 98.5% | [6] 99.5% | [7] 93.3% | [8] 102% | [9] 87.7% | [10] 96.2% | [11] 111% | [12] 109% | [13] 99.5% | [14] 88.8% | [15] 98.4% | [16] 111% | [19] 99.8% | [20] 107% | [17] 110% | [18] 102%

CCOC(=O)Cn1c(=O)c2sc3ncccc3c2n2nnc(-c3ccccc3)c12
inactive: [1] 103% | [2] 104% | [3] 97.4% | [4] 60.2% | [5] 132% | [6] 95.5% | [7] 93.4% | [8] 152% | [9] 86.3% | [10] 89.6% | [11] 93.5% | [12] 94.7% | [13] 102% | [14] 105% | [15] 101% | [16] 94% | [17] 112% | [18] 105%

Cc1cc(CCNC=O)c(C)c2c1sc1ccccc12
inactive: [1] 109% | [2] 56.6% | [3] 79.7% | [4] 91.2% | [5] 94.4% | [6] 99.8% | [7] 80.7% | [8] 72.8% | [9] 84% | [10] 94.5% | [11] 89.4% | [12] 92.4% | [13] 97.9% | [14] 82.4% | [15] 85% | [16] 104% | [19] 122% | [20] 111% | [18] 97.8%

Cc1cc(Cl)ccc1Nc1nc(C(F)(F)F)ccc1C(=O)N/N=C/c1cccc(O)c1
inactive: [1] 16% | [2] 20.8% | [3] 52.3% | [5] 85.9% | [6] 28.3% | [7] 25.5% | [12] 24.1% | [13] 62.6% | [14] 51.1% | [15] 33.8% | [16] 38.8% | [19] 27.7% | [20] 35.9% | [18] 26.6%
active: [4] 6.02% | [8] -41.5% | [9] 4.04% | [10] 3.63% | [11] -13%

COc1cc2c(cc1OC)C(C(CCCCCC(CCC(C)C)C1NCCc3cc(OC)c(OC)cc31)CCC(C)C)NCC2 (configuration not stated)
active: [1] -91.9% | [2] -74.4% | [3] -85.5% | [4] -96.3% | [5] -97.2% | [6] -100% | [7] -84.7% | [8] -59.6% | [9] -74.3% | [10] 2.91% | [12] -57.1% | [13] -89.3% | [14] -100% | [15] -100% | [16] -99.5% | [20] -99.9% | [17] -41% | [18] -95.9%
inactive: [11] 12.1%
